Values joined by “and” are separate entries in the source; they are usually repeats but may differ in a detail not shown here. Identical values can stand only once. In all, about 420,000 compounds went through this assay and about 64,000 (15%) were called active. About 27% were inconclusive and are not listed. The entries come from a sample that favours actives as a whole. Where a call stands in place of a potency, no number is given. Unmarked numbers belong to inactive results. The call rests on the fitted dose curve; in most records, active means well fitted inhibition curve with a large enough effect; inconclusive means small, poorly fitted or top-dose-only effect; inactive means flat fitted curve, though single readings scatter.
Potency means the concentration at half of the fitted maximal effect.

A short description of the assay: qHTS for Inhibitors of human tyrosyl-DNA phosphodiesterase 1 (TDP1): qHTS in cells in absence of CPT. Further: nearly all actives have a fitted effect of over 55% in size. The settings on record: DT40 Tdp1-/- hTDP1 cells, no CPT, ATP luminescence, 48 h; series mostly up to 46.2 µM. The gist of the method:
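Luminescent ATP content (CellTiter-Glo) served as the growth readout. Knockout chicken DT40 cells expressing human TDP1 were exposed to compounds without camptothecin for a minimum 48 hr at 37 °C.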
In general terms: qHTS replaces the single test concentration by a dilution series.
`CN1CC[C@H](c2c(O)cc(O)c3c(=O)cc(-c4ccccc4Cl)oc23)[C@H](O)C1`: the Potency was 0.0282 µM (active).

Take `CC(C)c1ccc(OCC(=O)N2CCCN(C)CC2)cc1`: the Potency entry is “inactive”. On the same count and under the same terms, next, `NCC(O)c1ccc(O)cc1` (centres undefined): “inactive”; `CCCOC(=O)C1C2c3ccccc3C(c3ccccc32)C1C(=O)O` (centres undefined): “inactive”. On the same count and under the same terms, next, `COC(=O)C1=C(c2cccc(OCc3ccccc3)c2)C[C@@H]2CC[C@H]1N2C(=O)NNCc1ccccc1`: 10.3 µM (active); `Cc1cccc2c(CCN)c[nH]c12`: “inactive”. The same measure, in the same setting: next, `C[C@@]12CCC3C(CC[C@@H]4CC(O)CC[C@@]34C)C1CCC2O` (some centres undefined): “inactive”; `C/C(=C\C=C/[C@@H](C)C(=O)O)[C@H]1CN[C@H](C(=O)O)[C@@H]1CC(=O)O`: “inactive”; `CC(=O)OC1C2(CC3N4C(=O)C5(CO)SSC4(CC31O)C(=O)N5C)OC(C)C(C)(C)C2=O` (centres undefined): 0.164 µM (active). In the case of `Cc1cc(C)c2c(c1)NP(=S)(c1ccccc1)N2` (centres undefined), the Potency entry was “inactive”. The same measure, in the same setting: next, `COc1ccccc1C(=O)N[C@@H]1c2ccccc2C2(CCN(Cc3nc(C(C)C)cs3)CC2)[C@H]1O`: 1.64 µM (active); `CC(=O)c1ccc(S(=O)(=O)N2CCN(c3nc4c(C)c(C)ccc4cc3C#N)CC2)cc1`: 12.6 µM (active); `CN(C)S(=O)(=O)c1cc(C(=O)N2CCC(C(=O)O)(c3ccccc3)CC2)ccc1Cl`: “inactive”. On the same count and under the same terms, next, `CC/C(=N\NC(=O)c1ccccc1O)c1c(O)n(Cc2ccccc2)c(=O)[nH]c1=O`: “inactive”; `Cc1nc2nc(C)c(CCC(=O)N3CCC4(CC3)OCCO4)c(C)n2n1`: “inactive”; `c1cncc(CNCCc2c[nH]c3ccccc23)c1`: “inactive”. On the same count and under the same terms, next, `O=c1[nH]c(=S)n(C2CC2)c(O)c1/C=N/N1CCOCC1`: “inactive”; `COC(=O)C1=C(c2ccc(Cl)c(C(F)(F)F)c2)C[C@@H]2CC[C@H]1N2C(=O)NC(C)C`: 20.6 µM (active); `COC(=O)[C@@]12C[C@@H](CC(=O)NCc3cccc(C(F)(F)F)c3)C(=O)N(Cc3ccco3)C1=CCC(C)(C)C2`: 13 µM (active). Turning to `COC(=O)C1=C(c2ccc(F)cc2F)C[C@@H]2CC[C@H]1N2C(=O)NC1CC1`, the Potency result is “inactive”. Still for that read-out and setting: next, `c1ccc(N2Cc3ccccc3-n3nncc3C2)nc1`: “inactive”. On the same count and under the same terms, next, `C[C@@H]1Cn2cnc(C(=O)Nc3ccc(CNC(=O)OC(C)(C)C)cc3)c2C(=O)N1`: “inactive”. Same read-out and setting: next, `CC(C)CN1CCN(Cc2ccccc2C(F)(F)F)CC1CCO` (centres undefined): “inactive”.

Take `CC(CCC(=O)O)C1CCC2C3C(O)C[C@@H]4CC(O)CC[C@@]4(C)C3CC[C@@]12C` (some centres undefined): the Potency entry is “inactive”. The same measure, in the same setting: next, `c1ccc2c(c1)[I+]c1ccccc1-2`: 33.5 nM (active) and 15.8 nM (active) and 126 nM (active). On to `CC(C)(C)[C@]1(O)C[C@@H]2OC(=O)C[C@@]23C(=O)O[C@@H]2OC(=O)[C@H](O)[C@]213`, for which the Potency entry is “inactive”. On the same count and under the same terms, next, `COc1ccc2c(c1)NP(=S)(c1ccccc1)N2` (centres undefined): 16.4 µM (active); `COc1ccccc1N=Nc1c(O)[nH]c(=S)[nH]c1=O`: “inactive”; `CCOc1ccc(CN(CCCl)CCCl)cc1C(=O)OC`: 4.11 µM (active). In the case of `Cc1ccc(Cn2c(C)c3cnn(CC(=O)N4CCC5(CC4)OCCO5)c(=O)c3c2C)cc1`, the Potency is 14.6 µM (active). Same read-out and setting: next, `COc1cc(C(c2c(O)c3ccccc3oc2=O)c2c(C)n(C)n(-c3ccccc3)c2=O)ccc1O` (centres undefined): “inactive”; `CCc1ccccc1NC(=O)c1sc2nc3c(cc2c1N)CN(Cc1ccccc1)CC3`: 5.8 µM (active). The same measure, in the same setting: next, `CCOC(=O)C(O)(c1ccc(N=Cc2ccccc2O)c(C)c1)C(F)(F)F` (centres undefined): “inactive”; `CC(=O)c1ccc(OC(NC(=O)Cc2ccccc2)C(Cl)(Cl)Cl)cc1` (centres undefined): “inactive”. Consider `CCOP(=S)(OCC)C(O)CCCCCn1c(=O)c(F)cn(C2CCCO2)c1=O` (centres undefined), for which the Potency entry was “inactive”. The same measure, in the same setting: next, `CC1([N+](=O)[O-])COP(=O)(Nc2ccc(F)cc2)OC1` (centres undefined): “inactive”; `C=CC12CN(C)[C@@H]3C4CO[C@H](C[C@H]41)[C@]1(C(=O)Nc4ccccc41)[C@@H]32` (some centres undefined): “inactive”. Same read-out and setting: next, `Cc1ccc(S(=O)(=O)N2CCCc3cc(NS(=O)(=O)c4cc(C)ccc4C)ccc32)cc1`: 13 µM (active). Same read-out and setting: next, `Fc1ccc(N2CCN(Cc3ccc4c(c3)OCO4)CC2)cc1`: “inactive”; `O=C1C2CCN(CC2)C1(CO)CO`: 5.96 µM (active) and 4.61 µM (active); `O=S(=O)(O)C(F)(F)C(F)(F)C(F)(F)C(F)(F)F`: “inactive”. As to `CC(Cc1ccccc1)NC=O` (centres undefined), the Potency entry is “inactive”.

Regarding `CCN1CCN(c2nc3c(c(=O)[nH]2)CCC3)CC1`, the Potency result is “inactive”.

On to `CCCN(C/C=C/I)C1CCc2ccc(O)cc2C1` (centres undefined), for which the Potency is 20.6 µM (active). On the same count and under the same terms, next, `CCOc1ccc(-c2cc(C)[n+](CCN(CC)CC)c(-c3ccc(OCC)cc3)c2)cc1`: 0.184 µM (active); `COc1ccc(CCn2c(O)c(C=NCCCn3ccnc3)c(=O)[nH]c2=O)cc1OC`: “inactive”; `O=c1[nH]c(O)c(C=Nc2cc(F)cc(F)c2)c(=O)[nH]1`: “inactive”. Turning to `CN(C)C(=O)Oc1cc(OC(=O)N(C)C)cc(C(O)CNC(C)(C)C)c1` (centres undefined), the Potency entry is “inactive”.

Regarding `COc1ccc(CNCCc2ccc3c(c2)OCO3)c(OC)c1OC`, the Potency entry is “inactive”. On the same count and under the same terms, next, `CCOC(=O)c1ccc(N2C(=O)c3[nH]nc(-c4ccccc4)c3C2c2ccc(C(C)C)cc2)cc1` (centres undefined): 25.9 µM (active); `O=C(N/N=C/c1c(O)n(C2CC2)c(=S)[nH]c1=O)c1ccccc1Cl`: “inactive”; `C=Cn1ccnc1P(=S)(c1cc(N(CC)CC)ns1)c1nccn1C=C`: “inactive”. As for `O=C(Cc1ccccc1[N+](=O)[O-])N1CCN(Cc2ccc3c(c2)OCO3)CC1`, the Potency result was “inactive”. On the same count and under the same terms, next, `C=CCn1c(O)c(/C=N/N2CCOCC2)c(=O)[nH]c1=S`: “inactive”; `CCOP(=O)(OCC)C(O)c1ccc(OC)cc1OC` (centres undefined): “inactive”; `c1ccc2sc(N3CCNCC3)nc2c1`: “inactive”. The same measure, in the same setting: next, `CC(=O)NCC1=C(c2ccc3ccccc3c2)C[C@@H]2CC[C@H]1N2Cc1ccco1`: 23.1 µM (active); `CCN(CC)C(=O)Oc1ccc(NC(=O)N2CCOCC2)cc1`: “inactive”; `C/C(CCc1c[nH]c2ccccc12)=N\O`: “inactive”. Same read-out and setting: next, `CCOP(=O)(OCC)C(NC(=O)c1ccc(C)cc1)C(Cl)(Cl)Cl` (centres undefined): “inactive”. For `COc1ccc2[nH]cc(CCNCc3ccc(Br)cc3)c2c1`, the Potency is 10.3 µM (active). For the molecule `COc1ccc(NC(=O)N2Cc3ccccc3-n3nncc3C2)cc1`, the Potency result was “inactive”.

Turning to `COc1ccc(-n2nnnc2C(c2cccc3ccccc23)N2CCC(n3c(=O)[nH]c4ccccc43)CC2)cc1` (centres undefined), the Potency was 16.4 µM (active).

Regarding `Cc1cc2ccccn2c1C(C[N+](=O)[O-])c1c(F)cccc1Cl` (centres undefined), the Potency was 14.6 µM (active). Consider `CC(=NC1CCN(Cc2ccccc2)CC1)c1c(O)n(C)c(=O)n(C)c1=O`, for which the Potency entry is “inactive”. Same read-out and setting: next, `O=C1C2(Cl)C3(Cl)C4(Cl)C(Cl)(Cl)C5(Cl)C3(Cl)C1(Cl)C5(Cl)C24Cl` (centres undefined): 16.4 µM (active); `CCN1c2nc3c(C)cccn3c(=O)c2CC2(C(=O)N(C)C(=O)N(C)C2=O)C1C` (centres undefined): “inactive”; `CC[N+]1(CCOC(=O)C(O)(c2ccccc2)c2ccccc2)CCCCC1`: “inactive”. Same read-out and setting: next, `CC[C@H]1CN2CCc3cc(OC)c(OC)cc3[C@@H]2C[C@@H]1C[C@H]1NCCc2cc(OC)c(OC)cc21`: 150 nM (active) and 36.6 nM (active). The same measure, in the same setting: next, `CC(CC(C#N)(c1ccccc1)c1ccccc1)N1CCCCC1` (centres undefined): “inactive”. Regarding `CC(C)c1ccc(-n2c(O)c(/C=N/N3CCOCC3)c(=O)[nH]c2=S)cc1`, the Potency entry was “inactive”. On the same count and under the same terms, next, `CCCCn1c(O)c(C(CC)=NCc2ccco2)c(=O)[nH]c1=O`: “inactive”; `COC([CH2][Hg])CNC(=O)c1ccccc1OCC(=O)O` (centres undefined): 1.68 µM (active). With `CCOC(=O)CNC(=O)N1Cc2cc(N3CCCCC3)ccc2-n2nncc2C1`, the Potency entry is “inactive”. The same measure, in the same setting: next, `CN(C)CC1Oc2ccccc2OC1(O)c1ccccc1` (centres undefined): 2.06 µM (active); `O=c1c2ccccc2nc(-c2ccc(Cl)cc2Cl)n1-c1ccncc1`: “inactive”; `N#Cc1ccc(Cn2cc(C(=O)c3ccco3)c3ccccc32)cc1`: 23.1 µM (active). The same measure, in the same setting: next, `O=C(CSC1c2ccccc2-c2ccccc21)N/N=C/c1ccccc1`: “inactive”; `Oc1ccc2c3c1OC1[C@H](O)CC[C@@]4(O)[C@@H](C2)N(CC2CC2)CC[C@]314` (some centres undefined): “inactive”; `Cc1ccc(P(=S)(c2ccc(C)o2)N2CCOCC2)o1`: “inactive”. Same read-out and setting: next, `Cc1ccc(NC(=O)COc2ccc(-n3ccnc3)cc2)cc1Cl`: 20.6 µM (active); `O=C(NC(=S)N1C[C@H]2C[C@H](C1)c1cccc(=O)n1C2)c1ccc(F)cc1`: “inactive”; `O=C1C[C@@H]2OCC=C3CN4CC[C@]56c7ccccc7N1[C@H]5[C@H]2[C@H]3C[C@H]46` (tested in a mixture with another compound): “inactive”. For the molecule `COC(=O)COc1cc(C)cc2oc(=O)c3c(c12)CCCC3`, the Potency entry is “inactive”. With `CCNc1nc2[nH]c(=O)c3c(c2s1)OC(N)=C(C#N)C3c1cccs1` (centres undefined), the Potency result is “inactive”. The same measure, in the same setting: next, `Cc1cccc(OP(=O)(Oc2cccc(C)c2)OC(c2ccccc2)C(F)(F)F)c1` (centres undefined): 16.4 µM (active); `Cc1cc(C=C2C(=O)NC(=O)NC2=O)c(C)n1-c1ccncc1`: “inactive”.

Consider `CCCCC/C=C\C/C=C\C/C=C\CCCCCCC(=O)NCCO`, for which the activity change, negative = growth inhibition was -2.66% [at 4.12 µM]. `CC(=NCC1CCCO1)c1c(O)n(-c2ccccc2)c(=O)[nH]c1=O` (centres undefined): the Potency result was “inactive”.

Regarding `COc1cccc(C(=O)N2C[C@H]3C[C@@H](C2)c2cccc(=O)n2C3)c1`, the Potency result was “inactive”. As for `CCn1cc2nc(SCc3ccccc3Cl)n(CCc3ccccc3)c(=O)c2n1`, the Potency is 20.6 µM (active). Same read-out and setting: next, `CC(C)c1ccc(OCC(=O)N2CCN(C)CC2)c(Br)c1`: “inactive”; `CCC(=O)OC(Cc1ccccc1)(c1ccccc1)C(C)CN(C)C` (centres undefined): “inactive”. `CC(=CCOc1ccc2ccc(=O)oc2c1)C1=CC(=O)C(C)(C)O1`: the Potency is 3.26 µM (active). Still for that read-out and setting: next, `CC(C)(c1ccc(OC[C@@H]2CO2)cc1)c1ccc(OC[C@H]2CO2)cc1`: 11.9 µM (active). The same measure, in the same setting: next, `C[C@@H]1CC[C@@]2(OC1)O[C@H]1C[C@H]3[C@@H]4CC=C5C[C@@H](O)[C@H](O)C[C@]5(C)C4CC[C@]3(C)[C@H]1[C@@H]2C` (some centres undefined): 18.4 µM (active). On the same count and under the same terms, next, `Cc1ccc(-c2cc(C(=O)N3CCC4(CC3)OCCO4)no2)cc1`: “inactive”; `CN(C)C(=O)Oc1ccc(OCc2cccc[n+]2C)cc1`: “inactive”; `C=CCN1C(=O)NC(=O)/C(=C/c2ccc(OCC(=O)Nc3ccc(C)cc3)cc2)C1=O`: “inactive”. In the case of `Cc1cc(N2C(=O)C3CCCN3C2c2ccc(Cl)c(Cl)c2)no1` (centres undefined), the Potency result is “inactive”. Still for that read-out and setting: next, `CN(C)C(=O)Oc1ccc(NC(=O)N2CCOCC2)cc1`: “inactive”; `COc1ccc(CNCCc2c[nH]c3ccccc23)cc1OC`: 18.4 µM (active). Regarding `C#C[C@]1(O)CC[C@H]2[C@@H]3CCC4=C/C(=N/O)CC[C@@H]4[C@H]3CC[C@@]21CC`, the Potency was 21.1 µM (active).

Turning to `COC(=O)C[C@H]1CC[C@H]2NC[C@@H](O)COC[C@@H]2O1`, the Potency entry was “inactive”.

For the origin of these results see PubChem BioAssay AID686978 (National Center for Advancing Translational Sciences (NCATS), 2013).
